The whole screen tested about 5,500 compounds, of which about 2,000 (36%) were called active. Inconclusive results (about 18%) are left out. Rule as the data show it: active = normalized growth mostly below about 0.91 (no sharp cut-off); inconclusive = no clear call, values can overlap the other calls; inactive = mostly above about 0.92. This is one part of the list.
Test: chemical genetic growth profiling, strain panel (AID 1159580);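 also: tested at 20 µM; growth read once vehicle control cultures reached saturation at 30 °C; 1 = growth at the plate median or of vehicle wells; lower values mean less growth of the strain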
Settings: S. cerevisiae deletion strains, growth OD

Measured: normalized growth

Nc1ncnc2c1ncn2[C@@H]1O[C@H](COP(=O)(O)CP(=O)(O)OP(=O)(O)O)[C@H](O)C1O (stereo partly specified)
inactive: locus YAL040C, strain CLN3, hits give low values 1.08 | locus YCL061C, strain MRC1 (second series), hits give low values 0.999 | locus YDR363W, strain ESC2, hits give low values 1 | locus YER002W, strain NOP16, hits give low values 0.983 | locus YGR078C, strain PAC10, hits give low values 1.02 | locus YJR075W, strain HOC1, hits give low values 1.02 | locus YMR263W, strain SAP30, hits give low values 1 | locus YNL175C, strain NOP13, hits give low values 1 | locus YNL197C, strain WHI3, hits give low values 1 | locus YNL224C, strain SQS1, hits give low values 0.999 | locus YOR083W, strain WHI5 (second series), hits give low values 1

Reference: PubChem BioAssay AID1159580 (chemical genetic matrix, 2015)
